Data on 7 sequences can be found in paper PMC4081100, “A DNA-binding-site landscape and regulatory network analysis for NAC transcription factors in Arabidopsis thaliana”.

What all share (assay): universal protein binding microarray (PBM); transcription factors of Arabidopsis thaliana; high values mean tight binding
Common to all, as to conditions: protein: recombinant; tags: GST; chain copies: 2; dsDNA, one strand shown

In one experiment the target is T1, GST-ANAC092(1-176) (Arabidopsis thaliana, UniProt Q9FKA0 1-176).
T1 sequence: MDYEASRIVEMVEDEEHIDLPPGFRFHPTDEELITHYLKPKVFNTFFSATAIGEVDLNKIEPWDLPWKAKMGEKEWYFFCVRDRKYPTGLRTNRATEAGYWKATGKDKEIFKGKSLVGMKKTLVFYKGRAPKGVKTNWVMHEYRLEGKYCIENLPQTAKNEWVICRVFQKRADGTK
In a few lines:
(§1)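 Binding is expressed as the normalised enrichment score (E-score). Proteins carrying a GST tag, whether NAC-domain, full-length or DNA-binding-domain forms, were induced in cells, and zinc acetate was added for zinc-finger proteins. After purification on glutathione–Sepharose 4B and quantification by A280 or anti-GST western blot, each was applied in duplicate at 200 to 500 nM final to custom all-10-mer Agilent 4 × 180K arrays made double-stranded by primer extension. Gapped and ungapped 8-mers were scored.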

Another experiment concerns the target T2, GST-ANAC019 NAC domain (Arabidopsis thaliana, UniProt Q9C932 14-162).
T2 sequence: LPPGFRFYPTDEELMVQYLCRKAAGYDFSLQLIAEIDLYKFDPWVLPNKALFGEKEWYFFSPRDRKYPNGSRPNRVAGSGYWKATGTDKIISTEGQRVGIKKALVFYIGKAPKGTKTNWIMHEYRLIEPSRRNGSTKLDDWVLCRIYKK
Summed up:
as §1

A further experiment concerns the target T3, GST-ANAC055(1-171) (Arabidopsis thaliana, UniProt Q9LDY8 1-171).
T3 sequence: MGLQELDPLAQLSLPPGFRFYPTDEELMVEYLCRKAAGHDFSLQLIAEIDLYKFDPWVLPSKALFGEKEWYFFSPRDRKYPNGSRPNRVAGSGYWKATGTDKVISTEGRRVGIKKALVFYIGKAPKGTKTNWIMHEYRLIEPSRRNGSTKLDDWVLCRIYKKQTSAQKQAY
In a few lines: as §1

A further experiment has as its target T4, GST-ATAF1 NAC domain (Arabidopsis thaliana, UniProt Q39013 7-158).
T4 sequence: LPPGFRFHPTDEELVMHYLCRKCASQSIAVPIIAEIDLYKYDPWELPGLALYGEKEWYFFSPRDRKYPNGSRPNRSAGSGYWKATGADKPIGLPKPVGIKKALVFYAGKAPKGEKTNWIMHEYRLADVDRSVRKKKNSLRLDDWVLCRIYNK
In a few lines: as §1

Experiment [1] addresses T5, GST-ANAC092(1-285) full length (Arabidopsis thaliana, UniProt Q9FKA0 1-285).
T5 sequence: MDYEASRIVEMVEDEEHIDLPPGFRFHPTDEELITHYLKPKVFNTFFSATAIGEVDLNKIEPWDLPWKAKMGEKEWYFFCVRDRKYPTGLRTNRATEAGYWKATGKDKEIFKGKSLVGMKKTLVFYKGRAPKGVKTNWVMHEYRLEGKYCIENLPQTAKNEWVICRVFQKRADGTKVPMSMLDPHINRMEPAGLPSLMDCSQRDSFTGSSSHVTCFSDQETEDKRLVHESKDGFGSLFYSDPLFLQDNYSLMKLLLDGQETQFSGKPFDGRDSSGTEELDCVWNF
In a few lines:
as §1

In the next experiment the target is T6, GST-NAP(1-166) (Arabidopsis thaliana, UniProt O49255 1-166).
T6 sequence: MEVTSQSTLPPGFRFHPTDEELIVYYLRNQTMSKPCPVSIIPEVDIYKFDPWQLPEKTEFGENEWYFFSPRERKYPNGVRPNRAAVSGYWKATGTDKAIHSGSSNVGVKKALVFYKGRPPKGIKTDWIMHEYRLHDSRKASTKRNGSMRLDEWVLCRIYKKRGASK
Summed up: as §1

The next experiment has as its target T7, GST-NST2(1-184) (Arabidopsis thaliana, UniProt Q9M274 1-184).
T7 sequence: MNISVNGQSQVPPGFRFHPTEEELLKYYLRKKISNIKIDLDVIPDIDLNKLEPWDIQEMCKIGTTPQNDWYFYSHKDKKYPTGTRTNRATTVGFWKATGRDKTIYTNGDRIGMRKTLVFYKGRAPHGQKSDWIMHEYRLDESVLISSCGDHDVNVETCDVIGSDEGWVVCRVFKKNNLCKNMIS
Summed up: as §1

For a further experiment, the target named is T8, GST-NTL8 NAC domain (Arabidopsis thaliana, UniProt Q9XIN7 14-156).
T8 sequence: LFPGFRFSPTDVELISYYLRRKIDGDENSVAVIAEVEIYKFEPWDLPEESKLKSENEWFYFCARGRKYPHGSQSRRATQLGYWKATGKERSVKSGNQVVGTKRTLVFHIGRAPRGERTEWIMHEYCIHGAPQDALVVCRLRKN
In a few lines:
as §1

For the next experiment, the target named is T9, GST-SND1(1-203) (Arabidopsis thaliana, UniProt Q9LPI7 1-203).
T9 sequence: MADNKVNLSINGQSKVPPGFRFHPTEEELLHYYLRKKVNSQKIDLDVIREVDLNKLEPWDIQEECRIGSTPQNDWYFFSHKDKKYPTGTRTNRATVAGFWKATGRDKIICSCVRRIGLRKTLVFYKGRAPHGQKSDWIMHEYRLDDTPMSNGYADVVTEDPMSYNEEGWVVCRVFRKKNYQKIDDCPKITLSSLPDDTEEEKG
Summed up:
as §1

The next experiment deals with T10, GST-VND3 NAC domain (Arabidopsis thaliana, UniProt Q9FH59 12-162).
T10 sequence: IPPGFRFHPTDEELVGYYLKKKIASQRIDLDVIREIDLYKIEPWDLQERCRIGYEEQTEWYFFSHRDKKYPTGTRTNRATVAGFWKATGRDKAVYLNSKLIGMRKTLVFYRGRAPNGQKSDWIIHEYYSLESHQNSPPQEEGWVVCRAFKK
Summed up: as §1

A further experiment has as its target T11, GST-VND7 NAC domain (Arabidopsis thaliana, UniProt Q9C8W9 9-158).
T11 sequence: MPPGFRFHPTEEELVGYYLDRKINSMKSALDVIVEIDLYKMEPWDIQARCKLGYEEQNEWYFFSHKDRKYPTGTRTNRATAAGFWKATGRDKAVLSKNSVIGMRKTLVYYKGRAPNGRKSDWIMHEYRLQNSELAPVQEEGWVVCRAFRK
In a few lines: as §1

CACGCAAC: the binding signal was 0.496 E-score with GST-ANAC092(1-176); 0.486 E-score in the experiment with GST-ANAC019 NAC domain; 0.463 E-score with GST-ANAC055(1-171); 0.437 E-score with GST-ATAF1 NAC domain; 0.498 E-score in experiment [1]; 0.489 E-score with GST-NAP(1-166). Further, the binding signal came out at 0.444 E-score with GST-NST2(1-184); 0.181 E-score in the experiment with GST-NTL8 NAC domain; 0.482 E-score with GST-SND1(1-203); 0.476 E-score with GST-VND3 NAC domain; 0.484 E-score with GST-VND7 NAC domain.

Turning to TCACGTAA, the binding signal with GST-ANAC092(1-176) amounted to 0.443 E-score; with GST-ANAC019 NAC domain it was 0.47 E-score; with GST-ANAC055(1-171) it was 0.424 E-score; with GST-ATAF1 NAC domain it was 0.324 E-score; in experiment [1], 0.445 E-score; in the experiment with GST-NAP(1-166), 0.405 E-score. Also, the binding signal in the experiment with GST-NST2(1-184) was 0.269 E-score; in the experiment with GST-NTL8 NAC domain it was 0.209 E-score; with GST-SND1(1-203), 0.326 E-score; with GST-VND3 NAC domain it was 0.441 E-score; with GST-VND7 NAC domain, 0.44 E-score.

With CACGTTAC, the binding signal came to 0.467 E-score in the experiment with GST-ANAC092(1-176); 0.241 E-score with GST-ANAC019 NAC domain; 0.293 E-score with GST-ANAC055(1-171); 0.287 E-score in the experiment with GST-ATAF1 NAC domain; 0.476 E-score in experiment [1]; 0.221 E-score with GST-NAP(1-166). The binding signal turned out to be 0.328 E-score with GST-NST2(1-184); 0.0995 E-score with GST-NTL8 NAC domain; 0.432 E-score with GST-SND1(1-203); 0.319 E-score in the experiment with GST-VND3 NAC domain; 0.275 E-score with GST-VND7 NAC domain.

As for AGCACGCA, the binding signal came out at 0.435 E-score with GST-ANAC092(1-176); 0.333 E-score in the experiment with GST-ANAC019 NAC domain; 0.281 E-score with GST-ANAC055(1-171); 0.31 E-score in the experiment with GST-ATAF1 NAC domain; 0.453 E-score in experiment [1]; 0.282 E-score with GST-NAP(1-166). For the same sequence, the binding signal in the experiment with GST-NST2(1-184) worked out at 0.222 E-score; in the experiment with GST-NTL8 NAC domain, 0.0609 E-score; with GST-SND1(1-203), 0.343 E-score; in the experiment with GST-VND3 NAC domain, 0.301 E-score; with GST-VND7 NAC domain it was 0.216 E-score.

Turning to ACGCAATG, the binding signal was found to be 0.452 E-score in the experiment with GST-ANAC092(1-176); 0.32 E-score in the experiment with GST-ANAC019 NAC domain; 0.21 E-score with GST-ANAC055(1-171); 0.162 E-score in the experiment with GST-ATAF1 NAC domain; 0.456 E-score in experiment [1]; 0.35 E-score with GST-NAP(1-166). Moreover, the binding signal with GST-NST2(1-184) was 0.359 E-score; in the experiment with GST-NTL8 NAC domain, 0.0941 E-score; with GST-SND1(1-203), 0.437 E-score; with GST-VND3 NAC domain, 0.314 E-score; in the experiment with GST-VND7 NAC domain, 0.311 E-score.

Turning to GCACGGAA, the binding signal with GST-ANAC092(1-176) turned out to be 0.388 E-score; with GST-ANAC019 NAC domain it was 0.472 E-score; in the experiment with GST-ANAC055(1-171), 0.457 E-score; in the experiment with GST-ATAF1 NAC domain, 0.357 E-score; in experiment [1], 0.413 E-score; with GST-NAP(1-166), 0.437 E-score. Moreover, the binding signal with GST-NST2(1-184) amounted to 0.2 E-score; in the experiment with GST-NTL8 NAC domain, 0.193 E-score; with GST-SND1(1-203) it was 0.156 E-score; in the experiment with GST-VND3 NAC domain, 0.402 E-score; in the experiment with GST-VND7 NAC domain, 0.453 E-score.

For CCACACGC, the binding signal in the experiment with GST-ANAC092(1-176) is 0.4 E-score; with GST-ANAC019 NAC domain it was 0.242 E-score; in the experiment with GST-ANAC055(1-171), 0.15 E-score; with GST-ATAF1 NAC domain, 0.155 E-score; in [1], 0.436 E-score; with GST-NAP(1-166), 0.169 E-score. The binding signal with GST-NST2(1-184) stood at 0.144 E-score; in the experiment with GST-NTL8 NAC domain it was 0.0869 E-score; with GST-SND1(1-203), 0.213 E-score; with GST-VND3 NAC domain it was 0.163 E-score; with GST-VND7 NAC domain, 0.181 E-score.
